Bioassay records from PubChem BioAssay.
Hits are enriched below; roughly 21% of the tested compounds scored in any of these assays.
Shiga inhibitor = blocks Shiga toxin action in Vero cells. actives 9.2% (n = 290,000). AID 2315. inhibition, % at 38.7 µM. Vero cells, Shiga toxin protein synthesis inhibition reporter; in the data active = inhibition mostly above about 28%, no sharp cut-off; inactive = mostly below about 43%; also: 0% is about no effect
NS1 inh = influenza NS1 inhibition; actives 0.4% (n = 270,000); Potency, µM (series often up to 46.1 µM), inactives show top-dose activity, positive = more growth; calls by dose curve; also: potency is read from the fitted curve at half-maximal effect; actives are rising curves; nearly all actives have a fitted effect of over 50% in size
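A cell-based growth assay was used: compounds that relieve NS1-induced slow growth of budding yeast raise OD600. Assay medium was yeast nitrogen base with ammonium sulphate and -URA supplement, pH 6.0, with 2% galactose.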
Pf growth 48h = P. falciparum growth inhibition at 48 hours (one generation); Potency, µM (top dose mostly 28.7 µM), without a hit: top-dose activity change, negative = inhibition, most hits filed as inhibitors; actives 5.9% (n = 310,000); P. falciparum luciferase growth in erythrocytes, 48 h; also: potency is read from the fitted curve at half-maximal effect; % is scaled to controls: 0 for no effect and ±100 for the full control effect
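A one-generation exposure of luciferase-tagged malaria parasites in RPMI 1640/Albumax erythrocyte culture, 37 C and 5% CO2. Inhibition is inferred from decreased luminescence after adding detection reagent.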
CHX counter = counter-screen hit for Shiga toxin inhibitors, cycloheximide; actives 12% (n = 300,000); max response, %; cell reporter, cycloheximide protein synthesis inhibition counterscreen; in the data active = max response mostly above about 13%, no sharp cut-off; inactive = mostly below about 14%; also: read at 38.3 µM for the half of the compounds with a filed dose; 0% is about no effect
Pf growth 96h = P. falciparum growth inhibition at 96 hours | P. falciparum luciferase reporter growth, 96 h | Potency, µM (titrated, usually from 28.7 µM), inactives show at the highest dose activity change, negative = inhibition, most hits filed as inhibitors | actives 6.9% (n = 320,000); also: potency is read from the fitted curve at half-maximal effect; % is scaled to controls: 0 for no effect and ±100 for the full control effect
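Infected RBCs, 2% Hct / 0.05% parasitemia final; luciferase-reporter P. falciparum; cpd 96 h, 37 C, 5% CO2; luciferase detection reagent; luminescence.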
Numbers without * were called inactive; i = inactive; ? = inconclusive; nt = no result given; [ ] = another dose, or the depositor's remark. Unless noted, calls follow the shape of the dose curve; as a rule, active = well fitted inhibition curve with a large enough effect; inconclusive = small, poorly fitted or top-dose-only effect, or another doubt; inactive = no such curve, though single readings can be large or run the other way.

SMILES	Shiga inhibitor	NS1 inh	Pf growth 48h	CHX counter	Pf growth 96h
Cn1ncc(Br)c1NC(=O)c1ccco1	-3	2%	11%	-3	61%
CC(C)CC(=O)NC1(C(F)(F)F)C(=O)Nc2c1c(=O)n(C)c(=O)n2C (stereo unspecified)	2	-1%	16%	-5	nt
CC(Sc1ccc(S(=O)(=O)N2CCCC2)cn1)C(N)=O (stereo unspecified)	nt	nt	-5%	nt	-13%
N#Cc1c(/N=C/c2ccco2)oc(-c2ccccc2)c1-c1ccccc1	-9	-24%	17µM*	-2	27%
CCOC(=O)c1c(NC(=O)CSc2ncnc3ccccc23)sc(C(C)=O)c1C	8	7%	4%	5	-23%
CCCN(CCC)C(=O)C1CCN(c2ccc(S(=O)(=O)N3CCOCC3)cc2[N+](=O)[O-])CC1	-6	-2%	?	2	5.2µM*
Cc1ccccc1OCC(=O)Nc1ccc2c(c1)Cc1ccccc1-2	-10	5%	?	18	?
Cn1ncc(Cl)c1C(=O)Nc1cccnc1	-4	6%	41%	-4	9%
CCC(=O)c1ccc(N2CCCC2)c(F)c1	48*	2%	62%	28*	-85%
CCCCNc1c(-c2ccc(SC(C)CC)c(OC)c2)nc2ccc(C)cn12 (stereo unspecified)	nt	nt	3.3µM*	nt	?
O=C(O)C1CCN(C(=O)c2ccco2)CC1	7	nt	0%	-4	15%
CCC(CC)C(=O)Nc1nnc(S(=O)(=O)N2CCCC2)s1	28	-11%	10%	-2	?
CC(=O)c1c[nH]c2ccc(C)cc2c1=O	-10	-4%	6.6µM*	-2	?
C=CCOC(=O)C1=C[C@@H](c2ccc(Br)cc2)C[C@@H](OCc2ccc(CO)cc2)O1	9	-1%	?	-3	15%
O=S1(=O)CCC(NC(=S)Nc2ccc(Cl)cc2)C1 (stereo unspecified)	12	-1%	3%	-2	0%
O=C(c1ccc(-c2cccc(C(F)(F)F)c2)o1)N1CCOCC1	74*	-61%	31%	37*	6%
COc1ccc(Cc2nc(-c3cccs3)no2)cc1	70*	-9%	106%	33*	22%
O=C(Cn1c(=S)[nH]c2ccccc2c1=O)N1CCN(c2ccc(F)cc2)CC1	-14	nt	-10%	-2	-20%
COCCNC(=O)CCC1CCN(Cc2ccc(-c3ccccc3)cc2)CC1	-15	5%	1%	-1	0%
C/C(=N/NC(=O)c1cccs1)c1cccs1	76*	-25%	265%	43*	70%
Cc1ccc(S(=O)(=O)N2CCC(=O)N(C(COCc3cccc(C)c3)Cc3ccccc3)CC2)cc1 (stereo unspecified)	33	6%	?	-1	9.3µM*
CCCCCCC(=O)N1CCC(c2nc3c(nnn3Cc3ccccc3Cl)c(=O)[nH]2)CC1	-8	-25%	13µM*	2	?
S=C(NC1CCCCC1)N(CCc1nc2ccccc2[nH]1)C1CCCC1	18	-13%	?	-6	13µM*
O=C(c1ccc(F)cc1)N1CCN(Cc2ccccc2)CC1	-6	10%	-12%	-1	-8%
CCc1ccc(C(=O)Nc2ccc3nc(C)ccc3c2)cc1	48	-4%	21%[0.00184 µM]	31*	78%
SMILES	Shiga inhibitor	NS1 inh	Pf growth 48h	CHX counter	Pf growth 96h
CCOc1ccc(NC(=O)CNC(=O)Cc2ccccc2)cc1	2	11%	2%	-3	39%
c1ccc(N2CCN(c3nc4ccccc4n4nnnc34)CC2)cc1	28*	22%	?	38*	-11%
O=C(NCC(c1ccco1)N1CCN(c2ccccc2F)CC1)c1ccco1 (stereo unspecified)	nt	nt	-5%	nt	8%
CCN(CC)c1cccc(OC2=NS(=O)(=O)c3ccccc32)c1	2	-105%	?	4	?
CCOC(=O)c1c(N)sc2c1CCC1C(=O)N(C3CCCCC3)C(=O)C21 (stereo unspecified)	49	-3%	13µM*	32*	15µM*
CCCCCn1c(=S)[nH]c2ncccc2c1=O	-8	-4%	2%	2	9.3µM*
O=C1CCC(C(=O)N2CCCCCC2)CN1Cc1cccc(C(F)(F)F)c1 (stereo unspecified)	-12	-5%	0%	-4	21%
Cc1ccc(-c2noc(CCC(=O)NCC3CCCO3)n2)cc1 (stereo unspecified)	2	-12%	nt	-3	34%
CC(=O)C1=C(C)NC(=O)NC1c1ccc(Cl)cc1 (stereo unspecified)	-8	nt	2%	-1	?
COc1cccc2nc(-c3cccs3)nc(NN3C(=O)C=C(C)C3=O)c12	32	nt	nt	26	nt
Cc1ccc(S(=O)(=O)N(CC(=O)Nc2ccc(C)cc2C)C(=O)N2CCN(C)CC2)cc1	nt	nt	-4%	nt	30%
COc1ccc(OC)c(Nc2nc(-c3c(C)nc4ncccn34)cs2)c1	1	-3%	4%[0.00184 µM]	2	41%
Oc1ccccc1C1CC(c2cccs2)=NC(c2ccc(Cl)cc2)N1 (stereo unspecified)	50*	-50%	?	37*	0%
OC(CN1c2ccccc2Sc2ccccc21)Cn1nnc2ccccc21 (stereo unspecified)	18	-150%	4.7µM*	16*	?
CCS(=O)(=O)NCCNc1ccc([N+](=O)[O-])cc1	-18	-1%	-2%	0	12µM*
CC(C(=O)N1CCc2ccccc21)n1cccc1 (stereo unspecified)	-11	0%	-11%	-2	nt
Cc1ccc(C(=O)CN2C(=O)C(C)Oc3ccccc32)cc1 (stereo unspecified)	39	-6%	27%	33*	17%
NC(=O)c1ccccc1NC(=S)NC(=O)c1ccc(Br)o1	56*	-16%	34%	35*	24%
O=c1[nH]c2ccccc2n1CCCSCCCn1c(=O)[nH]c2ccccc21	16	14%	?	0	9.3µM*
Cc1cccc(CCNC(=O)COc2cc(=O)n(C)c3ccccc23)c1	2	nt	-11%	-7	10µM*
COc1cc(C(=O)Nc2ccc3c(c2)OCCO3)c(-n2cnnn2)cc1OC	-13	3%	28%	-3	29%
COCCC(=O)N1CCC(Oc2ccc(C(=O)NCCC3=CCCCC3)cc2)CC1	29	-7%	-8%	19*	?
CCOC(=O)C1CCN(C(=O)COc2ccc(N(C)S(=O)(=O)c3ccc(C)cc3)cc2)CC1	24	-2%	0%	3	17%
O=C(Nc1nc2ccc(Cl)cc2s1)c1ccco1	62*	-66%	189%	41*	nt
Cc1ccc2[nH]c(C(=O)N/N=C/c3ccccc3O)c(C)c2c1	61*	1%	2.3µM*	25*	4.7µM*
CCOc1ccc(S(=O)(=O)N2CCCC(C(=O)NCc3ccccc3)C2)cc1 (stereo unspecified)	-15	-1%	13%	-2	37%
COc1cccc(C(=O)N/N=C/c2ccc(OC3CSC3)cc2)c1	31	4%	-8%	16	nt
CC(C)Cc1nc2c(nnn2Cc2ccccc2F)c(=O)[nH]1	-7	-5%	?	-2	9.3µM*
